Anthrax LF inh2 = blocks Bacillus anthracis lethal factor protease. P15917. multiplex microsphere protease cleavage assay, LF. inhibition, % at 10 µM. actives 0.12% (n = 360,000). AID 588501; note: plate controls were buffer without enzyme for full effect and enzyme alone for no effect
BoNT F protease = BoNT F light chain protease inhibition. Multiplex microsphere protease cleavage assay, flow cytometry. inhibition, % at 10 µM. actives 0.22% (n = 360,000); in the data active = inhibition above about 35%, passing the limit was not always enough; inconclusive = no clear call, values can overlap the other calls; note: plate controls were buffer without enzyme for full effect and enzyme alone for no effect
TcdB GH inh = TcdB glycohydrolase inhibition; inhibition, % at 9.99 µM; TcdB glycohydrolase enzymatic assay, plate reader; AID 652162; P18177; actives 0.24% (n = 350,000); in the data active = inhibition above about 10%
Target sequence (P18177 whole entry, looked up): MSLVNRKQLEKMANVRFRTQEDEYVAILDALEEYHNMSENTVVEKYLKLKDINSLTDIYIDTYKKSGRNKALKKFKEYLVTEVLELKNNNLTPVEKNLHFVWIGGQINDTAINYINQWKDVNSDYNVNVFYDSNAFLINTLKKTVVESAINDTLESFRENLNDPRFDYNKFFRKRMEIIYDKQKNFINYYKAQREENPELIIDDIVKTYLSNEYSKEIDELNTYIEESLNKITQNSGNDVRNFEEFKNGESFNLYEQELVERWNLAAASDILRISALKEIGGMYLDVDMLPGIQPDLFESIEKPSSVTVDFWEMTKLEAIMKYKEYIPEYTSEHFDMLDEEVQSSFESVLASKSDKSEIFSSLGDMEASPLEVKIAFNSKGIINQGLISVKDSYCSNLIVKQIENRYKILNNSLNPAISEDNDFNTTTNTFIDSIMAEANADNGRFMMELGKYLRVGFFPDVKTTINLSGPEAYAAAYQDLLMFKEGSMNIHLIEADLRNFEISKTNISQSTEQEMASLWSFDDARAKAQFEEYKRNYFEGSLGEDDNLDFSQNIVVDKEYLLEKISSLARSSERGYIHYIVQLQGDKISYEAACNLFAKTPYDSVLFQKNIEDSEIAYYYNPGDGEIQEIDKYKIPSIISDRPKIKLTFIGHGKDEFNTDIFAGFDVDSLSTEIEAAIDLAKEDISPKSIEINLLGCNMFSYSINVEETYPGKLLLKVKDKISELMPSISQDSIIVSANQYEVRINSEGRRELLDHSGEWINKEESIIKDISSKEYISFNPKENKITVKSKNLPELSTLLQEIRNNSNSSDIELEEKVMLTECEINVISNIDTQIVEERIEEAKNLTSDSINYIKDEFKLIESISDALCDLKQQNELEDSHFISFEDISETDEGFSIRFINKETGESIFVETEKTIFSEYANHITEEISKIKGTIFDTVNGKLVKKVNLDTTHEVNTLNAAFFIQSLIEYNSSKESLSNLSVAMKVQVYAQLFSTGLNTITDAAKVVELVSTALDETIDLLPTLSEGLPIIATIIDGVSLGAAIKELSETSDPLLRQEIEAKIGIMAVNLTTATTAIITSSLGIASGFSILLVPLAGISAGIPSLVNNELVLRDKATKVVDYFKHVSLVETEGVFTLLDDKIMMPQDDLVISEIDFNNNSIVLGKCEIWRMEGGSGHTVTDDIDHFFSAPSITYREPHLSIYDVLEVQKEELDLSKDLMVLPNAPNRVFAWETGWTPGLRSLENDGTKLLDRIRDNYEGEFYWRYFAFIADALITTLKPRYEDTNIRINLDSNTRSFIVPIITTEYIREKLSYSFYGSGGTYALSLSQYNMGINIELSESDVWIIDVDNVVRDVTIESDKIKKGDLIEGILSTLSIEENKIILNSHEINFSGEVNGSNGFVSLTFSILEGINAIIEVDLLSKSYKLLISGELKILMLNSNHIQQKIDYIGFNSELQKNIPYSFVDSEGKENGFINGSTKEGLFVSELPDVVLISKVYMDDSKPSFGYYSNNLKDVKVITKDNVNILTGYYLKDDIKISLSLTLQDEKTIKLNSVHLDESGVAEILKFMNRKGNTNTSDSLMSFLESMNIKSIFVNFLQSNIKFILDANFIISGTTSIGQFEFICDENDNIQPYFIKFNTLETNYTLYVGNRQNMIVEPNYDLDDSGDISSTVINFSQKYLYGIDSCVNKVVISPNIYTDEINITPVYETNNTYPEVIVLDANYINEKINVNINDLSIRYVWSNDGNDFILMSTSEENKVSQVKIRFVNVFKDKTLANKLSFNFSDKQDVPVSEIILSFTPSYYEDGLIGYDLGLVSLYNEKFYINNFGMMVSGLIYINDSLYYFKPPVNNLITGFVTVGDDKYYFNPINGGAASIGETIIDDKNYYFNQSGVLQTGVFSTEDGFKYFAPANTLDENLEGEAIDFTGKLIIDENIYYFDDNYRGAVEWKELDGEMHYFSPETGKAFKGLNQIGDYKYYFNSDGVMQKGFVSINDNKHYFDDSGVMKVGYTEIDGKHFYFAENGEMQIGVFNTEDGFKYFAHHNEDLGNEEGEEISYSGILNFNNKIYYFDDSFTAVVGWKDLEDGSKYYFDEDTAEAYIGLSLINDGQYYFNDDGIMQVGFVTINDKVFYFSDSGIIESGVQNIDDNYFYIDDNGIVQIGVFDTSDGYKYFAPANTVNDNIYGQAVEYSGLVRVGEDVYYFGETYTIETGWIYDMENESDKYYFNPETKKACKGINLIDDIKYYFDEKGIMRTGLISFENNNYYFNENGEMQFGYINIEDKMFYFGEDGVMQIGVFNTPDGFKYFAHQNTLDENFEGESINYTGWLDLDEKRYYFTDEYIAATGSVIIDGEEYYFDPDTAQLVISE
BoNT A protease = BoNT A light chain protease inhibition. multiplex microsphere protease substrate cleavage, flow cytometry. actives 0.17% (n = 360,000). inhibition, % at 10 µM; note: plate controls were buffer without enzyme for full effect and enzyme alone for no effect
Autofluor counter = flagged as autofluorescent in microsphere protease counterscreen; compound autofluorescence counterscreen, microsphere flow cytometry; active compounds read high; fluorescence intensity (test concentration not listed); actives 3.1% (n = 360,000); in the data active = fluorescence intensity above about 16000; inconclusive = no clear call, values can overlap the other calls
* hit, by the source's call. This is one part of a sample in which hits are shown more often than they occur. Cut-off read from the data, not from the text of the source, unless noted: active = inhibition above about 30%; inconclusive = no clear call, values can overlap the other calls; inactive = below that.

Screening C[C@@H]1CN([C@H](C)CO)C(=O)c2cc(-c3ccc(F)cc3)cnc2O[C@H]1CN(C)C(=O)NC1CCCC1 returned TcdB GH inh 0.
For C[C@@H]1CN([C@@H](C)CO)C(=O)c2cc(N(C)C)ccc2O[C@@H](C)CCCCO[C@@H]1CN(C)C(=O)Nc1ccc(F)cc1 the results were TcdB GH inh -22.
For COc1ccccc1Cn1c(=S)[nH]c2cc(C(=O)N3CCCC3)ccc2c1=O the results were Anthrax LF inh2 -1, BoNT F protease -14, TcdB GH inh 1, BoNT A protease -2 and Autofluor counter 4969.
`CCN(CCNC(=O)C1CCN(Cc2nc(-c3cccc(Cl)c3)oc2C)CC1)c1ccccc1` gave Anthrax LF inh2 -10, BoNT F protease -4, BoNT A protease 0 and Autofluor counter 20469*.
For CCCN(C)C[C@@H]1OCCCC[C@@H](C)Oc2ccc(NC(=O)CCC(F)(F)F)cc2C(=O)N([C@H](C)CO)C[C@@H]1C the results were TcdB GH inh 1.
Screening Cc1cc(C(=O)N2CCCC2C(=O)O)c(C)o1 (stereo unspecified) returned Anthrax LF inh2 -3, BoNT F protease 3, BoNT A protease 2 and Autofluor counter 22740*.
CCOC(=O)c1ccc(NC(=O)CN2C(=O)CSC2=O)cc1 was read as Anthrax LF inh2 1, BoNT F protease 1, BoNT A protease 1 and Autofluor counter 22745*.
CC(C)(C)NC(=O)COc1ccc(CNn2nnnc2N)cc1 was read as Anthrax LF inh2 2, BoNT F protease 2, BoNT A protease 0 and Autofluor counter 3463.
CCSc1nnc(-c2ccncc2)n1Cc1ccccc1 was read as Anthrax LF inh2 -1, BoNT F protease -1, BoNT A protease inconclusive and Autofluor counter 16561*.
For COc1ccc(NC(=O)Nc2ccc3c(c2)C(=O)N([C@@H](C)CO)C[C@@H](C)[C@@H](CN(C)C(=O)Nc2ccc(C(F)(F)F)cc2)OCCCC[C@@H](C)O3)cc1 the results were TcdB GH inh 0.
`CCN(CC)C(=O)c1ccc(Nc2nnc(C)c3ccccc23)cc1` gave Anthrax LF inh2 0, BoNT F protease -3, BoNT A protease -2 and Autofluor counter 24503*.
For C[C@@H]1CN([C@H](C)CO)C(=O)c2cc(NC(=O)CCC(F)(F)F)ccc2O[C@H]1CN(C)C(=O)Nc1ccccc1 the results were TcdB GH inh -3.
C[C@@H]1CN([C@@H](C)CO)C(=O)c2cc(NC(=O)Cc3ccccc3)ccc2O[C@H]1CN(C)S(=O)(=O)c1cccs1 was read as TcdB GH inh -4.
`COc1cc2c(cc1OC)C(c1ccc(-c3ccc(Cl)cc3Cl)o1)=NCC2` gave Anthrax LF inh2 7, BoNT F protease -6, BoNT A protease inconclusive and Autofluor counter inconclusive.
Screening CN1CCN(S(=O)(=O)c2ccc(NC(=O)C(C)(C)C)cc2)CC1 returned Anthrax LF inh2 -1, BoNT F protease 3, TcdB GH inh 2, BoNT A protease inconclusive and Autofluor counter 22681*.
Screening CCOc1ccccc1CNC(=O)C1CCN(c2nnc(C)c3c(C)n(-c4ccc(C)cc4)nc23)CC1 returned Anthrax LF inh2 4, BoNT F protease 11, TcdB GH inh 0, BoNT A protease -2 and Autofluor counter 12373.
For Clc1cccc(OCCN2CCOCC2)c1 the results were Anthrax LF inh2 -2, BoNT F protease -3, BoNT A protease 0 and Autofluor counter 16577*.
`C(=C\CSc1nnnn1-c1ccccc1)/CSc1nnnn1-c1ccccc1` gave Anthrax LF inh2 -3, BoNT F protease 3, BoNT A protease 1 and Autofluor counter 20060*.
For O=C(NCC[C@@H]1CC[C@H](NC(=O)C2CCCCC2)[C@H](CO)O1)c1cc(Cl)cc(Cl)c1 the results were TcdB GH inh -1.
`C[C@@H]1CCCCO[C@@H](CN(C)Cc2ccc(C(=O)O)cc2)[C@@H](C)CN([C@@H](C)CO)C(=O)c2cc(NC(=O)Nc3ccc4c(c3)OCO4)ccc2O1` gave TcdB GH inh -2.
`C(=N\c1nc2ccccc2[nH]1)/c1cccs1` gave Anthrax LF inh2 -2, BoNT F protease -2, TcdB GH inh 1, BoNT A protease inconclusive and Autofluor counter 23619*.
Screening Cc1oc2c(c1C(=O)NCc1ccccc1)CCCC2 returned Anthrax LF inh2 -1, BoNT F protease -23, BoNT A protease -1 and Autofluor counter 9873.
Screening CCOC(=O)C1=C(C)NC(C)=C(C(=O)OCC)C1/C=C/c1ccccc1 returned Anthrax LF inh2 1, BoNT F protease 2, TcdB GH inh 0, BoNT A protease 3 and Autofluor counter 22125*.
For C[C@@H]1CN([C@H](C)CO)C(=O)c2cc(NC(=O)CCN3CCOCC3)ccc2O[C@@H]1CN(C)S(C)(=O)=O the results were TcdB GH inh 0.
`O=C(CC1SC2=NCCN2C1=O)Nc1ccccc1` (stereo unspecified) gave Anthrax LF inh2 -1, BoNT F protease 1, BoNT A protease 0 and Autofluor counter 5735.
`COC(=O)c1c(C(=O)OC)c2n(c1C)Cc1ccccc1C2` gave Anthrax LF inh2 -3, BoNT F protease 0, BoNT A protease -1 and Autofluor counter 22637*.
`COc1ccc(S(=O)(=O)N2CCN(C3CCCC(C)C3)CC2)cc1` (stereo unspecified) gave Anthrax LF inh2 -12, BoNT F protease 18, TcdB GH inh 2, BoNT A protease 3 and Autofluor counter 3815.
Cc1noc(C)c1S(=O)(=O)Nc1cccc2c1O[C@H](CN(C)C(=O)NC1CCCCC1)[C@H](C)CN([C@H](C)CO)C2=O was read as TcdB GH inh 1.
For CCSc1ccccc1C(=O)NCc1ccc2c(c1)OCO2 the results were Anthrax LF inh2 -2, BoNT F protease -9, BoNT A protease -4 and Autofluor counter 17574*.
For O=C(NC1CCN(C(=O)NCc2ccccc2)CC1)c1ccc(F)cc1 the results were Anthrax LF inh2 -4, BoNT F protease 6, TcdB GH inh 0, BoNT A protease -2 and Autofluor counter 6064.
Screening C[C@@H]1CN([C@@H](C)CO)C(=O)Cc2cc(NS(=O)(=O)c3ccc(Cl)cc3)ccc2O[C@@H]1CN(C)CC1CCCCC1 returned TcdB GH inh 0.
`CCc1ccc(N2C(=O)Cc3c2nc(N)c(C#N)c3N)cc1` gave Anthrax LF inh2 0, BoNT F protease 5, TcdB GH inh 0, BoNT A protease inconclusive and Autofluor counter 21928*.
COC(=O)c1ccc(CSc2nc(C)nc3sc(C)c(C)c23)o1 was read as Anthrax LF inh2 0, BoNT F protease 5, BoNT A protease 1 and Autofluor counter 22019*.
For CNC[C@H]1Oc2ccc(NC(=O)Cc3ccccc3)cc2CC(=O)N([C@H](C)CO)C[C@H]1C the results were TcdB GH inh 0.
For COC(=O)CN(C(=S)Nc1ccc(F)cc1)C1CC(=O)N(c2ccc(OC)cc2)C1=O (stereo unspecified) the results were Anthrax LF inh2 -1, BoNT F protease -3, BoNT A protease inconclusive and Autofluor counter 22916*.
`CCOC(=O)c1c(NC(=O)c2ccccc2N(C)S(=O)(=O)c2ccccc2)sc2c1CCCC2` gave Anthrax LF inh2 -1, BoNT F protease -2, TcdB GH inh 1, BoNT A protease 0 and Autofluor counter 2463.

High-throughput results: PubChem, several laboratories
